Inconclusive results are not listed. A call without a number means that no potency is given here. Calls of active or inactive are those of the source. Calls come from the whole dose curve; as a rule, active = well fitted cell-killing curve with a large enough effect; inconclusive = small, poorly fitted or top-dose-only effect, or effect the other way; inactive = flat fitted curve, though single readings scatter.
Potency is the fitted concentration of half-maximal effect.

The test concerns C33A. Put plainly: Primary qHTS to identify gynecologic anti-cancer compounds using libraries of approved drugs and bioactive compounds (AID 1345084). Note: nearly all actives have a fitted effect of over 55% in size. The note with it: Gynecologic cancer cell panel viability, ATPlite luminescence, 48 h; series mostly up to 57.5 µM. A digest of the protocol:
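Cell viability after 48 h drug treatment, ATPlite luminescence readout; five doses.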
For orientation: qHTS replaces the single test concentration by a dilution series.
Regarding `CCCN(CCC)S(=O)(=O)c1ccc(C(=O)O)cc1`, the Potency result is “inactive”.
The value for `CC(C)Cc1ccc(CC(=O)O)cc1` was “inactive”.
The value for `c1ccc(CC2=NCCN2)cc1` was “inactive”; that for `CC(C)[N+](C)(C)CC(O)COc1cccc2ccccc12` (stereo not drawn) was “inactive”.
The same measure for `CC(C)(C)NCC(O)COc1cccc2c1C[C@H](O)[C@H](O)C2` (stereo partly drawn): “inactive”.
In the case of `OCc1ccccn1`, the Potency entry is “inactive”.
Take `Cc1cc(C)cc(OCC2CNC(=O)O2)c1` (stereo not drawn): the Potency result is “inactive”.
The value for `C[C@H]1O[C@@H](O[C@H]2CC[C@@]3(C)[C@H](CC[C@@H]4[C@@H]3C[C@@H](O)[C@]3(C)[C@@H](C5=CC(=O)OC5)CC[C@]43O)C2)C[C@H](O)[C@@H]1O[C@H]1C[C@H](O)[C@H](O[C@H]2C[C@H](O)[C@H](O[C@@H]3O[C@H](CO)[C@@H](O)[C@H](O)[C@H]3O)[C@@H](C)O2)[C@@H](C)O1` was 282 nM (active); that for `O=[N+]([O-])c1ccc(/C=N\O)o1` was “inactive”; that for `CC(=O)OCC1=C(C(=O)O)N2C(=O)[C@@H](NC(=O)CSc3ccncc3)[C@H]2SC1` was “inactive”.
Consider `CC(=O)NCCCCCC(=O)O`, for which the Potency entry is “inactive”.
With `O=C1C(CCS(=O)c2ccccc2)C(=O)N(c2ccccc2)N1c1ccccc1` (stereo not drawn), the Potency result was “inactive”.
Regarding `CC(=O)Nc1ccc(OCC(O)CNC(C)C)cc1` (stereo not drawn), the Potency entry was “inactive”.
Take `NS(=O)(=O)c1ccc(Cl)c(S(N)(=O)=O)c1`: the Potency result was “inactive”.
With `CC[C@H](c1ccc(O)cc1)[C@@H](CC)c1ccc(O)cc1`, the Potency result is “inactive”.
Turning to `C/C=C/C=N/NC(=O)c1ccncc1`, the Potency result is “inactive”.
The value for `CCOc1ccccc1C(N)=O` was “inactive”; that for `NCCNc1cccc2ccccc12` was “inactive”.
Consider `C[N+]12CCC(CC1)C(OC(=O)C(O)(c1ccccc1)c1ccccc1)C2` (stereo not drawn), for which the Potency result was “inactive”.
As for `CC1(COc2ccc(CC3SC(=O)NC3=O)cc2)CCCCC1` (stereo not drawn), the Potency result was “inactive”.
The value for `CCN1CCN(C(=O)N[C@@H](C(=O)N[C@@H]2C(=O)N3C(C(=O)O)=C(CSc4nnnn4C)CS[C@H]23)c2ccc(O)cc2)C(=O)C1=O` was “inactive”.
The value for `O=C(O)P(=O)(O)O` was “inactive”; that for `O=S(c1cc(Cl)cc(Cl)c1O)c1cc(Cl)cc(Cl)c1O` was “inactive”.
The value for `C=C1c2cccc(O)c2C(O)=C2C(=O)[C@]3(O)C(O)=C(C(N)=O)C(=O)[C@@H](N(C)C)[C@@H]3[C@@H](O)[C@H]12` was “inactive”.
On to `Nc1ccc(C(=O)NCC(=O)O)cc1`, for which the Potency entry is “inactive”.
The same measure for `CN1CCN(C2=Nc3ccccc3Sc3ccc(Cl)cc32)CC1`: “inactive”.
The value for `C#C[C@]1(O)CC[C@H]2[C@@H]3CCc4cc(OC)ccc4[C@H]3CC[C@@]21C` was “inactive”.
Turning to `Cc1cn([C@H]2C[C@H](F)[C@@H](CO)O2)c(=O)[nH]c1=O`, the Potency entry was “inactive”.
Regarding `O=C(Nc1ccc([N+](=O)[O-])cc1)Nc1ccc([N+](=O)[O-])cc1`, the Potency result is “inactive”.
With `O=C(O)Cc1csc(-c2ccc(Cl)cc2)n1`, the Potency entry is “inactive”.
The value for `COc1cc([C@H]2Oc3cc([C@H]4Oc5cc(O)cc(O)c5C(=O)[C@@H]4O)ccc3O[C@@H]2CO)ccc1O` was “inactive”; that for `CC(=O)O[C@]1(C(C)=O)CC[C@H]2[C@@H]3C=C(Cl)C4=CC(=O)CC[C@]4(C)[C@H]3CC[C@@]21C` was “inactive”.
In the case of `CCNC(=O)NCc1cccc(Cl)c1`, the Potency result is “inactive”.

The values above are taken from PubChem BioAssay (NCATS).
